Test results published in PubChem BioAssay.
Values joined by “and” are separate entries in the source; they are usually repeats but may differ in a detail not shown here. Equal values may be shown once. Active and inactive are the calls of the source.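 How the source made its calls, unless noted: active means thallium flux through the channel raised or lowered by more than 3 SD from vehicle-only wells, actives on both sides; inactive means the rest.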

Experiments:
[1] = test system: Hepatitis C virus NS3 helicase; assay: blockers of NS3h binding to DNA – biochemical, fluorescence polarization, NIH Clinical Collection, primary screen (AID 743270; call rule not given here); conditions: NS3 helicase binding to Cy5-dT15 DNA, stronger effect = higher value, concentration not given here
[2] = target: Single-stranded DNA-binding protein (Escherichia coli (strain K12)) (UniProt P0AGE0); assay: SSB-ssDNA binding inhibitors – biochemical, fluorescence polarization, NIH Clinical Collection, counter-screen for HCV NS3 helicase inhibitor project (AID 743271; in the data active means inhibition above about 28%); conditions: E. coli SSB-DNA binding, stronger effect = higher value, concentration not given here
[3] = compounds distorting NS3 helicase fluorescence signal – biochemical, NIH Clinical Collection, artefact control for HCV NS3 helicase inhibitor project (AID 743272; call rule not given here;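 further: HCV NS3 helicase with a Cy5 labelled single stranded DNA probe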); conditions: fluorescence interference counterscreen, HCV NS3 helicase assay; stronger effect = lower value
[4] = Wnt pathway potentiators raising nuclear beta-catenin – imaging, WNT3A-conditioned medium, mouse C2C12, NPC library, primary screen (AID 1117326; in the data active means nuclear beta-catenin stimulation mostly above about 4.2%, no sharp cut-off; inactive means mostly below about 10%); conditions: stronger effect = higher value
[5] = stimulators of insulin release from INS-1E, primary screen, cell-based, 5 mM glucose, NPC library (AID 1117329;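 active means compound raises insulin release from rat beta cells at 5 mM glucose, no numeric limit stated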); conditions: rat INS-1E insulin secretion, at 10 µM, stronger effect = higher value
[6] = growth inhibition of GSK3B-pretreated HCT116 cells – cell-based, CellTiter-Glo, 0.2 to 20 µM (AID 1117336;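 active means compounds lowering colon cancer cell viability after pretreatment blocking the GSK3B kinase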); conditions: HCT116 viability after GSK3B inhibitor, at 20 µM, stronger effect = higher value
[7] = inhibition of endothelial tube formation, primary screen, imaging, VEGF stimulated, CD31 staining, tube area, NPC library (AID 1117340;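 active means compound that reduces growth-factor-driven endothelial tube area in a mixed cell culture, no cutoff stated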); conditions: VEGF-stimulated ADSC/ECFC co-culture, at 10 µM, stronger effect = higher value
[8] = GLP1 release stimulators, primary, NCI-H716, NPC library (AID 1117341;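 active means compound raises GLP1 secretion from the human gut endocrine cells, with no numeric limit stated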); conditions: NCI-H716 cells, at 10 µM, stronger effect = higher value
[9] = HCT116 colon cancer cell growth inhibition, primary screen, CellTiter-Glo luminescence, NPC library (AID 1117342;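 active means compounds that lower survival of HCT116 colon cancer cells in the luminescence readout, no numeric limit stated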); conditions: at 20 µM (top of the series)
[10] = reduced SW480 viability measured with CellTiter-Glo, NPC library, primary (AID 1117343;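 active means compounds that lower viability of the colon cancer cells in the luminescence readout, with no numeric limit stated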); conditions: CellTiter-Glo luminescence; at 20 µM (top of the series)
[11] = NPC library primary testing for decreased DLD-1 cell viability via CellTiter-Glo (AID 1117346;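 active means compounds that lower survival of DLD-1 colon cancer cells in the luminescence readout, no cutoff given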); conditions: DLD-1 viability, CellTiter-Glo luminescence; at 20 µM (top of the series)
[12] = target: 6-phosphogluconate dehydrogenase, decarboxylating (Homo sapiens) (UniProt P52209); assay: inhibition of human phosphogluconate dehydrogenase – biochemical, recombinant enzyme, NADPH absorbance, primary screen (AID 1159550;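 active means at least 20% inhibition of 6-phosphogluconate dehydrogenase activity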); conditions: recombinant 6PGD, NADPH absorbance 341 nm; at 10 µM; stronger effect = higher value
[13] = EMT-state selective cytotoxicity in co-culture – imaging, PC-3E GFP, TEM4-18 mCherry, primary screen (AID 1345086;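 active means compounds killing one labelled cell type while sparing the other, by normalised counts and ratio limits, not self-fluorescent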;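 on all read-outs here: cells exposed to compound for 72 h before imaging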;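 on red/green cell ratio (normalised): normalised mesenchymal count divided by normalised epithelial count so high means epithelial killing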); conditions: PC-3E GFP / TEM4-18 mCherry co-culture, imaging cell counts, at 1 µM; for red/green cell ratio (normalised): actives lie on both sides, counts scaled to control wells, 1 = unselective
[14] = viability loss with induced miR-34 in A549 – imaging, A549 dox-inducible miR-34, nuclei and caspase counts, primary screen (AID 1347080); conditions: A549 miR-34 inducible, Hoechst nuclei count, 48 h; measured here: total cells without miR-34 induction
[15] = MELAS cybrid and Rieske KO viability enhancers – cell-based, MELAS cybrids, Rieske KO mouse fibroblasts, CellTiter-Glo, primary screen (AID 1508586;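 active means mean z-score across replicates of 1.96 or higher in either the MELAS or the Rieske mutant cell line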;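 further: z relative to plate mean and SD of compound and empty wells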); conditions: low glucose
[16] = target: NAD(+) hydrolase SARM1 (Homo sapiens) (UniProt Q6SZW1); assay: blocking NAD cleavage by SARM1 SAM-TIR – cell lysate, NAD-Glo luminescence (AID 1508614;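 active means compound whose remaining NAD level is above about 45 nM, limit read from the data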); conditions: SAM-TIR HEK293T lysate NADase, at 1 µM, stronger effect = higher value
[17] = target: Mitogen-activated protein kinase 7 (Homo sapiens) (UniProt Q13164); assay: Gal4-ERK5 driven luciferase induction – cell-based, HTS, primary screen (AID 1508626;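 active means luciferase signal above three times the same-plate solvent-only control wells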;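 further: luciferase driven by Gal4-ERK5 fusion binding five Gal4 sites before minimal TATA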); conditions: HeLa Gal4-ERK5 transactivation, 18 h, at 5 µM, stronger effect = higher value
F380Y = assay: BK channel mutant inhibitors and activators – cell-based, U2OS BacMam, thallium flux, beta subunits, selectivity assay, profiling panel (AID 1259406); conditions: U2OS BacMam BK variants, at 30 µM;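 further: initial slope of Thallos dye fluorescence rise after thallium is added; log ratio against the mean of 0.3% DMSO vehicle wells on the same plate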
F380Y/beta2Delta = assay: as above; conditions: U2OS BacMam BK variants, at 30 µM
[18] = target: Calcium-activated potassium channel subunit alpha-1 (Homo sapiens) + Leucine-rich repeat-containing protein 26 (Homo sapiens) (UniProt Q12791+Q2I0M4); assay: as above; conditions: U2OS BacMam BK variants, F380Y/Slo1WT/gamma1, at 30 µM
[19] = measured here: epithelial PC-3E GFP cell survival
[20] = measured here: mesenchymal TEM4-18 mCherry cell survival
[21] = MELAS cybrid survival, CellTiter-Glo 48 h, stronger effect = higher value
[22] = Rieske KO mouse fibroblast survival, CellTiter-Glo 72 h

Sequence of Mitogen-activated protein kinase 7 (Homo sapiens) (Q13164 whole entry, looked up, the tested form may be a part): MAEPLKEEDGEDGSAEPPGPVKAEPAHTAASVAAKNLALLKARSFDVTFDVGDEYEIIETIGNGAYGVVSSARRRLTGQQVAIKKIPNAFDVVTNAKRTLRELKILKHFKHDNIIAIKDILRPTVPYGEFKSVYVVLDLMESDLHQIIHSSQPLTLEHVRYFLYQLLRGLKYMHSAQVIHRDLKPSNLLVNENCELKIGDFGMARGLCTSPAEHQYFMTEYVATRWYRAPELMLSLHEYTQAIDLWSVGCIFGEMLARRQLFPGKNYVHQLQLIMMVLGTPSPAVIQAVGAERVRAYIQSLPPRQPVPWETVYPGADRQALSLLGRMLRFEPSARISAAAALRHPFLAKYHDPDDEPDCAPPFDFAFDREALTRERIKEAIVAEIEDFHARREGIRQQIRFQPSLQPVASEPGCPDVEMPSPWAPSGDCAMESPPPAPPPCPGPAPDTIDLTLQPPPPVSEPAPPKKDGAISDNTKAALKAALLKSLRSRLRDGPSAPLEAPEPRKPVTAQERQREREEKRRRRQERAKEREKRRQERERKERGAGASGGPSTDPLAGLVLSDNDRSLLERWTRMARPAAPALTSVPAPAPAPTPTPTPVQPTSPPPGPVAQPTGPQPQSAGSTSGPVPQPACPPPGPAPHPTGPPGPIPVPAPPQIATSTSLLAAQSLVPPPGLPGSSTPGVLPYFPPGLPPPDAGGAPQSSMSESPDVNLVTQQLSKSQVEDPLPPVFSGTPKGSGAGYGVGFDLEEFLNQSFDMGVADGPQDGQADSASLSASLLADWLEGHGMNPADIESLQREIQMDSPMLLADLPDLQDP
Sequence of Calcium-activated potassium channel subunit alpha-1 (Homo sapiens) + Leucine-rich repeat-containing protein 26 (Homo sapiens) (Q2I0M4 whole entry, looked up, one chain of several): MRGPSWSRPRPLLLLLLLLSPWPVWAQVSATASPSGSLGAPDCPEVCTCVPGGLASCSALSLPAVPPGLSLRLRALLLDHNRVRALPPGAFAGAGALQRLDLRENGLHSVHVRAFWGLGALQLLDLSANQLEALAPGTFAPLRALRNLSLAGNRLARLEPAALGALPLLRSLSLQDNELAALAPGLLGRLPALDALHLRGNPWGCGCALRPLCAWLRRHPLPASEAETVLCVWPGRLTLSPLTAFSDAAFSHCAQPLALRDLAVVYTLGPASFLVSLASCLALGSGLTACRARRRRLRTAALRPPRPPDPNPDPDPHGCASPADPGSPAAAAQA
Sequence of 6-phosphogluconate dehydrogenase, decarboxylating (Homo sapiens) (P52209 whole entry, looked up): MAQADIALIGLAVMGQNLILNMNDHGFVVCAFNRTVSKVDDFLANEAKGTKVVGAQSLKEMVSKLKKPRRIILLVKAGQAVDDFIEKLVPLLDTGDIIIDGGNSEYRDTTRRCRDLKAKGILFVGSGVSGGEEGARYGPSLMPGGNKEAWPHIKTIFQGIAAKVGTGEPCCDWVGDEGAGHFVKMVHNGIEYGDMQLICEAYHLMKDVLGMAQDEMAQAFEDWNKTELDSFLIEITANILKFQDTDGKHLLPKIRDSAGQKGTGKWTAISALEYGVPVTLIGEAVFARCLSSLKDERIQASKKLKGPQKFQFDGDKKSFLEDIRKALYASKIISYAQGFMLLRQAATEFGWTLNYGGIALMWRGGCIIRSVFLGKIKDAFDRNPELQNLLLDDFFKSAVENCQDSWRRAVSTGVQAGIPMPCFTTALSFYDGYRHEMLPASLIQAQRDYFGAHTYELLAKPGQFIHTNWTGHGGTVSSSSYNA
Sequence of NAD(+) hydrolase SARM1 (Homo sapiens) (Q6SZW1 whole entry, looked up, the tested form may be a part): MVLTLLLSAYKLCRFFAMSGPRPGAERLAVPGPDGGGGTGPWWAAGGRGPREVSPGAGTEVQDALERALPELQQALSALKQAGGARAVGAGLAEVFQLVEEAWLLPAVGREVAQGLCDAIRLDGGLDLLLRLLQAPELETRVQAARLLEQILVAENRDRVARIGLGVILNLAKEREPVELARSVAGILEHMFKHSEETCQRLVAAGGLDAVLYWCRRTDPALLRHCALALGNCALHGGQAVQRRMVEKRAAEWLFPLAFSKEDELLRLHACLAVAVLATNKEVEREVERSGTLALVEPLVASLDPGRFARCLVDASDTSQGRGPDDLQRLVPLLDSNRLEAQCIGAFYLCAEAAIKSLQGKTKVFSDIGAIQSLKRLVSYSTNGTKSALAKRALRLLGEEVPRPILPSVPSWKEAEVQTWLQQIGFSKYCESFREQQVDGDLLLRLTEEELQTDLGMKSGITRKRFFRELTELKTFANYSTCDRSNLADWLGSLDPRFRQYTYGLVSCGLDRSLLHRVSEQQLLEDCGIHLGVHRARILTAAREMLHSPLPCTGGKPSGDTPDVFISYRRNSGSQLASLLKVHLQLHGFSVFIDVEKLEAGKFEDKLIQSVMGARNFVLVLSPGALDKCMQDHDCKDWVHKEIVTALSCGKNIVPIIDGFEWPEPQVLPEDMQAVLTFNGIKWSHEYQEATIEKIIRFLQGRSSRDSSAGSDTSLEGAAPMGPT

C=C(CC)C(=O)c1ccc(OCC(=O)O)c(Cl)c1Cl
inactive: inhibition [1] -4.09% | inhibition [2] 2.57% | fluorescence ratio [3] 0.9 | nuclear beta-catenin stimulation ([4]; at 10 µM) 3% | insulin secretion stimulation [5] -2.5% | viability decrease [6] 24.9% | GLP1 secretion stimulation [8] 3.1% | inhibition of viability [9] -25.8% | viability decrease (inhibition) [11] 14.8% | inhibition [12] 9.98% | red/green cell ratio (normalised) [13] 0.98 | z-score [15, 21] 0.232 and -0.08 | remaining NAD [16] 10 nM | luciferase signal [17] 64 AU | log fold change Tl+ flux (F380Y) -0.0103 | log fold change Tl+ flux (F380Y/beta2Delta) -0.0325 | log fold change Tl+ flux [18] 0.0507
0.9: normalised cell number [13, 20]
0.92: normalised cell number [13, 19]
active: tube area decrease [7] 52.6% | viability decrease (inhibition) [10] 122%
10500 and 9830 and 12200: cell count [14]
-0.298 and 0.189: z-score [15, 22]
1.4%: nuclear beta-catenin stimulation ([4]; stimulation, at 2 µM)

CCCCNC(=O)NS(=O)(=O)c1ccc(C)cc1
-0.151 and -0.133 and 0.0575: z-score [15, 22]
1.03: normalised cell number [13, 19]
1.15: normalised cell number [13, 20]
3.2%: nuclear beta-catenin stimulation ([4]; stimulation, at 2 µM)
inactive: inhibition [1] -5.91% | inhibition [2] 1.05% | fluorescence ratio [3] 0.91 | nuclear beta-catenin stimulation ([4]; at 10 µM) 0.2% | insulin secretion stimulation [5] 3.85% | viability decrease [6] -5.6% | tube area decrease [7] 5.7% | GLP1 secretion stimulation [8] 6.7% | inhibition of viability [9] -6.5% | viability decrease (inhibition) [10] -6% | viability decrease (inhibition) [11] -5.4% | inhibition [12] -14.4% | red/green cell ratio (normalised) [13] 1.12 | z-score [15, 21] -0.283 and 0.394 and 0.614 | remaining NAD [16] 10 nM | luciferase signal [17] 36 AU | log fold change Tl+ flux (F380Y) -0.00894 | log fold change Tl+ flux (F380Y/beta2Delta) 0.0378 | log fold change Tl+ flux [18] -0.0258

CN(C)CCC=C1c2ccccc2CCc2ccccc21
1.1%: nuclear beta-catenin stimulation ([4]; stimulation, at 2 µM)
1.31: normalised cell number [13, 19] | normalised cell number [13, 20]
inactive: inhibition [1] -7.73% | inhibition [2] -2% | fluorescence ratio [3] 0.92 | nuclear beta-catenin stimulation ([4]; at 10 µM) -0.4% | viability decrease [6] -59% | tube area decrease [7] 25% | GLP1 secretion stimulation [8] 5% | inhibition of viability [9] 21.5% | viability decrease (inhibition) [11] -1.8% | inhibition [12] 6.7% | red/green cell ratio (normalised) [13] 1 | z-score [15, 21] -0.201 and -0.81 | remaining NAD [16] 10 nM | luciferase signal [17] 36 AU | log fold change Tl+ flux [18] 0.0267
-0.129 and 0.0803: z-score [15, 22]
active: insulin secretion stimulation [5] 41.5% | viability decrease (inhibition) [10] 72.1% | log fold change Tl+ flux (F380Y) 0.184 | log fold change Tl+ flux (F380Y/beta2Delta) 0.179

C[C@H](CS)C(=O)N1CCC[C@H]1C(=O)O
-0.06 and -1.18: z-score [15, 22]
1.1: normalised cell number [13, 20]
1.01: normalised cell number [13, 19]
inactive: nuclear beta-catenin stimulation ([4]; at 10 µM) 0.8% | insulin secretion stimulation [5] -2.3% | viability decrease [6] -11.6% | tube area decrease [7] 12.5% | GLP1 secretion stimulation [8] 2.3% | inhibition of viability [9] -2.6% | viability decrease (inhibition) [10] 27.6% | viability decrease (inhibition) [11] -2.15% | inhibition [12] -3.72% | red/green cell ratio (normalised) [13] 1.1 | z-score [15, 21] -0.272 and -0.072 | remaining NAD [16] 10 nM | luciferase signal [17] 52 AU | log fold change Tl+ flux (F380Y) -0.0244 | log fold change Tl+ flux (F380Y/beta2Delta) 0.00669 | log fold change Tl+ flux [18] 0.0254
0.9%: nuclear beta-catenin stimulation ([4]; stimulation, at 2 µM)
